The values that follow come from PubChem BioAssay (NCATS).

Inconclusive results are not listed. Values without a mark were called inactive. Activity calls are given as the source filed them. The call rests on the fitted dose curve; in most records, active means well fitted cell-killing curve with a large enough effect; inconclusive means small, poorly fitted or top-dose-only effect; inactive means no such curve, though single readings can be large or run the other way.
Potency means the concentration at half of the fitted maximal effect.

A short description of one experiment: qHTS of pediatric cancer cell lines to identify multiple opportunities for drug repurposing: Primary screen for SK-N-SH cells (AID 1347098). Further: nearly all actives have a fitted effect of over 65% in size.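 On activity change, negative = cytotoxic: DMSO served as neutral control and bortezomib at 2.3 µM as positive control; on the % scale 0 is the no-effect control and ±100 the full control effect.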 The following applies: SK-N-SH viability, CellTiter-Glo luminescence, 48 h; series mostly up to 57 µM; activity change, negative = cytotoxic: at the top concentration. The method, boiled down: (§1)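 Cells (500-1,000/well) rested 5 h, then received compounds for 48 h; metabolically active cells were measured by CellTiter-Glo luminescence. Final concentrations spanned up to 46 µM (MIPE, 11-point) or 0.59 nM-46 µM (NPC, 8-point) in primary screens, 11-point in follow-ups.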
(In qHTS, concentration-response curves come from the screen itself.)
With `COc1ccc2c3c1O[C@H]1[C@@H](O)C=C[C@H]4[C@@H](C2)N(C)CC[C@@]341`, the Potency was 17.4 µM (active). Consider `Clc1ccc(CSC(Cn2ccnc2)c2ccc(Cl)cc2Cl)cc1` (configuration not stated), for which the Potency was 34.4 µM (active).

Turning to `CC[n+]1c(-c2ccccc2)c2cc(N)ccc2c2ccc(N)cc21`, the Potency was 7.7 µM (active). On the same count and under the same terms, the result for `Cc1ccc([N+](=O)[O-])[c]2c1[O][Hg]2` reads 1.09 µM (active). The same measure, in the same setting: the value for `c1ccc2c(c1)Sc1ccccc1N2CC1CN2CCC1CC2` (configuration not stated) was 27.3 µM (active). As for `COc1ccc2c(C(=O)c3ccc(Cl)cc3)c(C)n(CC(=O)O)c2c1`, the “activity change, negative = cytotoxic” value was -18.5%.

For `CN(C)C(=S)SSC(=S)N(C)C`, the Potency is 0.244 µM (active).

The next experiment in a line: qHTS of pediatric cancer cell lines to identify multiple opportunities for drug repurposing: Primary screen for NB1643 cells (AID 1347099). Further: nearly all actives have a fitted effect of over 50% in size.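 On activity change, negative = cytotoxic: plate controls were DMSO neutral control for no effect and bortezomib positive control for full effect.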 The following applies: NB1643 neuroblastoma viability, CellTiter-Glo luminescence, 48 h; series mostly up to 46 µM; activity change, negative = cytotoxic: at the top concentration. The gist of the method: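 500-1,000 cells/well; 5 h pre-incubation 37 °C/5% CO2; compound pinned; 48 h; CellTiter-Glo, 15 min RT; luminescence. MIPE 11-pt from 0.78 nM, NPC 8-pt from 0.59 nM final. Bortezomib 2.3 µM final as positive control.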
In the case of `COc1cc(CC(C)N)c(OC)cc1Br` (configuration not stated), the “activity change, negative = cytotoxic” value is 0% [at 92.7 µM]. As to `COc1ccc2c3c1O[C@H]1[C@@H](O)C=C[C@H]4[C@@H](C2)N(C)CC[C@@]341`, the Potency was 23.8 µM (active). For the compound `CCO[C@H]1O[C@@H]2OC3(C)CC[C@H]4[C@H](C)CC[C@@H]([C@H]1C)[C@@]24OO3`, the “activity change, negative = cytotoxic” value is 4.3%. On to `CC[C@H](O)C(C[C@H](C)N(C)C)(c1ccccc1)c1ccccc1`, for which the “activity change, negative = cytotoxic” value was 0% [at 92.7 µM]. Take `CC[n+]1c(-c2ccccc2)c2cc(N)ccc2c2ccc(N)cc21`: the Potency is 11.9 µM (active). For the compound `C[C@H](N)[C@H](O)c1ccc(O)c(O)c1`, the “activity change, negative = cytotoxic” value is 0%. Take `Cc1ccc([N+](=O)[O-])[c]2c1[O][Hg]2`: the Potency is 0.596 µM (active). The same measure, in the same setting: the result for `c1ccc2c(c1)Sc1ccccc1N2CC1CN2CCC1CC2` (configuration not stated) reads 23.7 µM (active). In the case of `CC[C@]1(O)CC[C@H]2[C@@H]3CCC4=CCCC[C@@H]4[C@H]3CC[C@@]21C`, the “activity change, negative = cytotoxic” value is -30.2%. On the same count and under the same terms, the result for `N#Cc1nn(-c2c(Cl)cc(C(F)(F)F)cc2Cl)c(N)c1S(=O)C(F)(F)F` (configuration not stated) reads -13.1%; that for `COc1ccc2c(C(=O)c3ccc(Cl)cc3)c(C)n(CC(=O)O)c2c1`, -8.4%.

`CN(C)C(=S)SSC(=S)N(C)C`: the Potency was 0.531 µM (active).

The nature of another experiment: qHTS of pediatric cancer cell lines to identify multiple opportunities for drug repurposing: Primary screen for LAN-5 cells (AID 1347100).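 On activity change, negative = cytotoxic: plate controls were DMSO neutral control for no effect and bortezomib positive control for full effect.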 The settings on record: LAN-5 neuroblastoma viability, CellTiter-Glo luminescence, 48 h; series mostly up to 46 µM; activity change, negative = cytotoxic: at the top concentration. The gist of the method:
as §1
As to `CCC(OC(C)=O)C(CC(C)NC)(c1ccccc1)c1ccccc1` (configuration not stated), the Potency was 43.7 µM (active). Still for that read-out and setting: the value for `COc1ccc2c3c1O[C@H]1[C@@H](O)C=C[C@H]4[C@@H](C2)N(C)CC[C@@]341` was 33.7 µM (active). As to `CC[C@H](O)C(C[C@H](C)N(C)C)(c1ccccc1)c1ccccc1`, the “activity change, negative = cytotoxic” value was -10.4% [at 92.7 µM]. On to `CC[n+]1c(-c2ccccc2)c2cc(N)ccc2c2ccc(N)cc21`, for which the Potency is 0.944 µM (active).

With `C[C@H](N)[C@H](O)c1ccc(O)c(O)c1`, the Potency was 26.6 µM (active). On to `CC[C@]1(O)CC[C@H]2[C@@H]3CCC4=CCCC[C@@H]4[C@H]3CC[C@@]21C`, for which the “activity change, negative = cytotoxic” value was -53.1%. Still for that read-out and setting: the result for `COc1ccc2c(C(=O)c3ccc(Cl)cc3)c(C)n(CC(=O)O)c2c1` reads 0.48%. As for `CN(C)C(=S)SSC(=S)N(C)C`, the Potency is 0.266 µM (active).
